In PubChem BioAssay (NCI) one finds growth data, which are given here for six compounds.

Compounds without any hit were thinned out: in the full panel of roughly 83,000, 20% have a hit.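 Cell lines were cultured in 96-well plates, exposed to a single compound concentration, and assessed for percent growth 48 hours later.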 Unmarked numbers belong to inactive results. Calls of active or inactive are those of the source. The calls were made as follows: active = growth percent below 10; inactive = the rest.

Among the test systems are SK-MEL-2 melanoma; EKVX NSCLC; SN12C renal; UO-31 renal; TK-10 renal; ACHN renal; CAKI-1 renal; A498 renal; CCRF-CEM leukemia; MOLT-4 leukemia; SR leukemia; RPMI-8226 leukemia; OVCAR-8 ovarian; OVCAR-5 ovarian; OVCAR-4 ovarian; SK-OV-3 ovarian; IGROV1 ovarian; OVCAR-3 ovarian; NCI/ADR-RES ovarian; HS 578T breast.
Holding throughout (experiment): NCI-60 one-dose screen, 48 h (100 = growth as untreated, 0 = no growth, -100 = all killed)
Holding throughout (details): 10 µM unless noted

Take `C#CCOc1cccc(Nc2ncnc3c(NC(=O)CCl)cccc23)c1`: the growth in the test with SK-MEL-2 melanoma was 36.5%; in the test on EKVX NSCLC, -19.8% (active); in the test with SN12C renal, 6.82% (active); in the test on UO-31 renal, 35.4%; in the test with TK-10 renal, 63.7%; in the test on ACHN renal, -72.4% (active). In addition, the growth with CAKI-1 renal is 54.9%; in the test on A498 renal, 101%; in the test with CCRF-CEM leukemia, -57.5% (active); with MOLT-4 leukemia, -12.7% (active); in the test on SR leukemia, -39.4% (active); in the test on RPMI-8226 leukemia it was -40.2% (active). Besides, the growth in the test on OVCAR-8 ovarian was -0.718% (active); in the test on OVCAR-5 ovarian, 67.6%; with OVCAR-4 ovarian, -27% (active); in the test with SK-OV-3 ovarian, 81.7%; with IGROV1 ovarian, -58.9% (active); in the test with OVCAR-3 ovarian it was -79% (active). Also, in the test on NCI/ADR-RES ovarian, the growth is 18.8%.
`COc1cc(CNC(=O)CCCC/C=C/C(C)C)ccc1OCc1cn(-c2cccc([N+](=O)[O-])c2)nn1`: the growth in the test on SK-MEL-2 melanoma was 88.4%; in the test with EKVX NSCLC, 95.1%; in the test on SN12C renal it was 89.5%; with UO-31 renal it was 74.7%; in the test on TK-10 renal, 105%; in the test on ACHN renal it was 81.7%. For the same compound, the growth in the test with CAKI-1 renal is 79%; in the test on A498 renal, 78.9%; in the test with CCRF-CEM leukemia, 90.2%; in the test on MOLT-4 leukemia, 86.6%; in the test with SR leukemia, 78.4%; in the test on RPMI-8226 leukemia, 65.9%. Further, the growth with OVCAR-8 ovarian is 76.9%; with OVCAR-5 ovarian, 107%; in the test with OVCAR-4 ovarian, 94.2%; with SK-OV-3 ovarian, 93.6%; in the test on IGROV1 ovarian, 89.4%; with OVCAR-3 ovarian it was 105%. Further, the growth with NCI/ADR-RES ovarian was 81.8%.
Take `Cc1csc(Nc2nc(-c3cccc(Cl)c3)nc(C(Cl)(Cl)Cl)n2)n1`: the growth in the test on SK-MEL-2 melanoma is 83.7%; in the test on EKVX NSCLC, 4.21% (active); with SN12C renal, 84.1%; in the test on UO-31 renal it was 39.6%; in the test with TK-10 renal, 3.91% (active); with ACHN renal it was -21.7% (active). The growth in the test on CAKI-1 renal was 4.29% (active); in the test with A498 renal, -18.6% (active); in the test on CCRF-CEM leukemia, 95.5%; with MOLT-4 leukemia, 74%; with SR leukemia, 58.9%; with RPMI-8226 leukemia, 13.8%. Also, the growth was 58.6% with OVCAR-8 ovarian; 46.8% in the test with OVCAR-5 ovarian; 70.1% in the test on OVCAR-4 ovarian; 70.8% in the test with SK-OV-3 ovarian; -18.4% (active) with OVCAR-3 ovarian; 43.5% in the test on HS 578T breast. For the same compound, the growth in the test with NCI/ADR-RES ovarian is 51.6%.
Turning to `O=c1n(C2OC(CO)C(O)C2O)ccc2nccn12` (centres undefined), the growth in the test on SK-MEL-2 melanoma was 126%; in the test on EKVX NSCLC, 108%; with SN12C renal, 107%; in the test with UO-31 renal it was 99.8%; with TK-10 renal, 122%; with ACHN renal, 104%. For the same compound, the growth is 102% in the test with CAKI-1 renal; 95.8% in the test on A498 renal; 99.5% in the test with CCRF-CEM leukemia; 97.9% in the test with MOLT-4 leukemia; 88.2% in the test with SR leukemia; 114% with RPMI-8226 leukemia. Also, the growth in the test on OVCAR-8 ovarian is 92%; with OVCAR-5 ovarian it was 115%; with OVCAR-4 ovarian it was 117%; in the test with SK-OV-3 ovarian, 117%; in the test on IGROV1 ovarian, 113%; in the test on OVCAR-3 ovarian it was 107%. In addition, in the test on NCI/ADR-RES ovarian, the growth was 113%.
Regarding `Cn1cc(-c2ccc3occ(-c4cccc(-c5ccncc5)c4)c3n2)cn1`, the growth is -1.75% (active) in the test with SK-MEL-2 melanoma; 30.7% with EKVX NSCLC; 13.1% in the test on SN12C renal; 11.3% in the test with UO-31 renal; 9.56% (active) in the test with TK-10 renal; 21.9% in the test on ACHN renal. In addition, the growth was 12% in the test on CAKI-1 renal; -15.7% (active) in the test on A498 renal; 10.9% in the test with CCRF-CEM leukemia; 13.2% in the test on MOLT-4 leukemia; 3.95% (active) in the test on SR leukemia; 0.0083% (active) in the test with RPMI-8226 leukemia. Also, the growth in the test with OVCAR-8 ovarian was 7.42% (active); in the test with OVCAR-5 ovarian, 55.4%; in the test on OVCAR-4 ovarian, 36.5%; with SK-OV-3 ovarian, 31.8%; with IGROV1 ovarian, 15.7%; in the test on OVCAR-3 ovarian it was 18.4%. Moreover, the growth in the test with NCI/ADR-RES ovarian was 4.84% (active).
On to `CCCN1C2CCC1/C(=C\c1ccc(OC)cc1)C(=O)/C2=C/c1ccc(OC)cc1`, for which the growth is 72.5% in the test on SK-MEL-2 melanoma; 77.6% with EKVX NSCLC; 75% in the test on SN12C renal; 56.3% with UO-31 renal; 85.9% in the test with TK-10 renal; 81.6% with ACHN renal. Besides, the growth was 74.4% with CAKI-1 renal; 80% in the test on A498 renal; 67.4% with CCRF-CEM leukemia; 55% with MOLT-4 leukemia; 45.4% with SR leukemia; 40.7% in the test on RPMI-8226 leukemia. For the same compound, the growth in the test on OVCAR-8 ovarian is 72.6%; with OVCAR-5 ovarian, 93.5%; with OVCAR-4 ovarian, 73.5%; in the test with SK-OV-3 ovarian, 79.4%; in the test on OVCAR-3 ovarian, 81.8%; in the test with HS 578T breast, 92%. Further, the growth in the test on NCI/ADR-RES ovarian was 77%.
